# Bioassay records deposited in PubChem by National Center for Advancing Translational Sciences (NCATS).
# This excerpt belongs to a sample that is enriched for hits.
# KDM5B inh = Primary screen for KDM5B Histone Demethylases FDH-coupled qHTS; Lysine-specific demethylase 5B (Homo sapiens), Q9UGL1; KDM5B demethylase, FDH-coupled NADH fluorescence (FDH is formaldehyde dehydrogenase); Potency, µM (top dose mostly 57.7 µM), hits mostly inhibitors; 220,000 tested, 2.6% active; AID 1347165, 2019; active means well fitted inhibition curve with a large enough effect; further: nearly all actives have a fitted effect of over 70% in size
# Target sequence (Q9UGL1 whole entry, looked up): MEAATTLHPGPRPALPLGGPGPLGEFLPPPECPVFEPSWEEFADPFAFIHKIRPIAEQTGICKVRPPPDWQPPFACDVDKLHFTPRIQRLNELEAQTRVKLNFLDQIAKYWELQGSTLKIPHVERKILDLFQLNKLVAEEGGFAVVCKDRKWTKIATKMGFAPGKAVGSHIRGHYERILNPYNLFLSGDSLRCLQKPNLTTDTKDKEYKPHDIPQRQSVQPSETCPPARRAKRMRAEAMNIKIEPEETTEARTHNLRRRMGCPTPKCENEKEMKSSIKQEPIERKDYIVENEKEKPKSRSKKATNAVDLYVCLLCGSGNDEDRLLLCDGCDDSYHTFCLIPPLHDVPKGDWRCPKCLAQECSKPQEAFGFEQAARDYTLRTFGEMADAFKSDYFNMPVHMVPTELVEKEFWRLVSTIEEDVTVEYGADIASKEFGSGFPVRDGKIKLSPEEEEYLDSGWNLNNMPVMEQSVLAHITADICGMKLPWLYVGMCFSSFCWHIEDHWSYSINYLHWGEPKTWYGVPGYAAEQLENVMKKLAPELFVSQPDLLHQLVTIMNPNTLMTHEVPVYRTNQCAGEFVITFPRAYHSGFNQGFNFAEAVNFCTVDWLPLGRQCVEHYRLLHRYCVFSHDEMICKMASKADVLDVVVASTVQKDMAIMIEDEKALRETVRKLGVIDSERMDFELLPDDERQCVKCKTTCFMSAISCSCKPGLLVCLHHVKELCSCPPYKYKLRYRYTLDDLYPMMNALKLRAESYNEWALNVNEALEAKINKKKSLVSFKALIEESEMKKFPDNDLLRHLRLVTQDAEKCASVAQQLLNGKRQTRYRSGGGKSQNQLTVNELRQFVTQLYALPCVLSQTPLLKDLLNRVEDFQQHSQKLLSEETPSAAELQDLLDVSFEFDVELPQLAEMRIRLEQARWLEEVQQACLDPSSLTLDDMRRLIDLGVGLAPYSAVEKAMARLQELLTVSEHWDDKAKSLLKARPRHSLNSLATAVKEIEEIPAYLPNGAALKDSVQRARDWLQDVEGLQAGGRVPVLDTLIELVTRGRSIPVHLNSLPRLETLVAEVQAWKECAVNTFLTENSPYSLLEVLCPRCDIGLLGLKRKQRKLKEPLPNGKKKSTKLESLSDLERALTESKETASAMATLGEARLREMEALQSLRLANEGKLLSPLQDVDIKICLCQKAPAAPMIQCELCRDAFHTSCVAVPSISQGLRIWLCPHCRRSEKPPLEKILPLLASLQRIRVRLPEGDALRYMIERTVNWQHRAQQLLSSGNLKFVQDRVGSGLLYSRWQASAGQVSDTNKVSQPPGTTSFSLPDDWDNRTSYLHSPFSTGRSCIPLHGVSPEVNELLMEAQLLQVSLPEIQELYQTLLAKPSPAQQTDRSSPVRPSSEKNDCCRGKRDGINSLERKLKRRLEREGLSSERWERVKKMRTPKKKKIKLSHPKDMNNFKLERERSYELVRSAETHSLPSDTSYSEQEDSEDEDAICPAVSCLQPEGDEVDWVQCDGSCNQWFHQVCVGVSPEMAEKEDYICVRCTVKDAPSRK
#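 Measured: NADH fluorescence change, 30 min, RT. System: KDM5BΔAP 200 nM final, H3K4me3 peptide, α-KG, Fe(II), ascorbate, NAD⁺ plus FDH, pH 7.5 HEPES. Compounds: titrated, 10 min pre-incubation with enzyme.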
# Hits are given with their value; . = inactive; ! = not confirmed by another sample.
SMILES,KDM5B inh
O=C(NCc1ccc(N2CCCC2)nc1)c1ccc(Cl)c(Cl)c1,.
Cc1ccc(C)c(NCc2nnc(-c3ccc(Br)cc3)o2)c1,.
COc1ccccc1C(=O)N1CCC(n2cc(-c3nc(-c4ccccc4)no3)nn2)C1 (centres undefined),.
Cc1ccnc2nc(C(=O)OC(C)C(=O)c3c[nH]c4ccccc34)nn12 (centres undefined),.
O=C(COc1ccc(Cl)cc1Cl)Nc1ccc2c(c1)N(C(=O)c1cccnc1)CCC2,.
COc1ncccc1-c1cnc2[nH]cc(CC(N)=O)c2c1,31.6µM
COc1ccc(Nc2ccc3ncn(-c4ccccc4)c(=O)c3n2)cn1,.
Cc1cc(C)cc(C(=O)NCc2nnc3c(-c4nc(C(C)C)no4)cccn23)c1,22µM
Cc1[nH]c2ccccc2c1C(=O)COC(=O)c1cc2ccccc2[nH]1,.
CS(=O)(=O)N1CC2(CCCCN2Cc2cccnc2)Cc2ccccc21 (centres undefined),.
COc1ccc(C(=O)N2CCCN(c3cc(-c4ccc(Br)cc4)[nH]n3)CC2)cc1F,.
COc1cc(NC(=O)Cn2c(Nc3cc(C)cc(C)c3)nc(C)cc2=O)cc(OC)c1OC,.
O=C(NCc1nnc2cc(-c3nc(C4CC4)no3)ccn12)C1CC1,.
O=C(O)CCC(=O)N[C@H]1CCN2C(=O)c3cc(-c4cccs4)ccc3NC(=O)[C@H]12,35µM
O=C1Nc2ccccc2CCC1n1nc(-c2ccc(Br)cc2)ccc1=O (centres undefined),.
COC(=O)c1ccccc1NC(=O)Cn1nc(C)c2nn(-c3ccc(Cl)cc3)c(C)c2c1=O,.
Cc1ccc(CNC(=O)c2cc(-c3cc(C)cc(C)c3O)n[nH]2)cc1,.
O=C(Cc1cccc(F)c1)N1CCCC(Cc2nc(C3CCOCC3)no2)C1 (centres undefined),28µM
CC(=O)N[C@H]1CO[C@H]2[C@@H]1OC[C@@H]2Nc1nccc(-c2cccc(F)c2)n1,35µM
COCCNc1ncccc1-c1noc([C@@H]2CCCN2C2CCOCC2)n1,39.8µM
O=C(Cn1nc(-c2ccccc2)ccc1=O)NCc1ccc(F)cc1Cl,.
O=C(Nc1cccc(F)c1)C1(CCO)CCN(c2ncccn2)C1 (centres undefined),28µM
O=C(NCc1cccs1)c1cnccn1,.
COCc1ccc2c(c1)c(OC(C)(C)C(=O)NCC1CC1)nn2Cc1ccccc1,31.6µM
CC(NC(=O)c1ccc2c(c1)sc1nc(-c3ccc(F)cc3)cn12)c1ccccc1 (centres undefined),.
SMILES,KDM5B inh
O=C(Nc1ccc2c(c1)OCCO2)C(=O)c1c[nH]c2ccc(F)cc12,.
CC(=O)Nc1ccc(CN2CCCCC23Cc2ccccc2CN(C(=O)C(C)C)C3)cc1 (centres undefined),.
COc1cc(-c2nc(-c3nonc3N)no2)cc(OC)c1OC,.
COc1ccc(C2Cn3nnc(C(=O)N4CCN(C(=O)c5sccc5C)CC4)c3CO2)cc1 (centres undefined),.
Cn1c(=O)c2c(ncn2CC(=O)NC2CC2)n(C)c1=O,.
CCOc1ccccc1NC(=O)c1cc2c(N3CCSCC3)nc(C)cn2n1,28µM
COC(=O)[C@@H]1Cc2ncn(Cc3ccc(OC)cc3)c2CN1S(=O)(=O)c1cccc2c(N(C)C)cccc12,18µM
CNC(=O)c1ccc(CN(C)c2nc3ccccc3o2)cc1,.
N#Cc1cccc(-c2cn3c(n2)N(C(=O)Cc2cccs2)CCC3)c1,25.1µM
CN1CC2(CCN(Cc3cn[nH]c3-c3ccc(F)cc3)CC2)CC1C(=O)N1CCOCC1 (centres undefined),.
CN(c1ccccc1)S(=O)(=O)c1ccc(Cl)c(C(=O)OCn2nnc3ccccc3c2=O)c1,.
CC1=C(C(=O)OCc2ccc3c(c2)OCO3)C(c2cccc(Cl)c2Cl)CC(=O)N1 (centres undefined),.
Cc1ccc(-c2nnn3c2nc(NCc2ccc4c(c2)OCO4)c2ccccc23)cc1,.
CN(CC(=O)Nc1c(Cl)cccc1Cl)C(=O)C1CCN(C(=O)c2ccc(Cl)cc2)CC1,.
O=C(c1cc(Br)cn2ccnc12)N1CCOCC1,28µM!
COc1ccc(-c2cc(C(=O)NCC3CC3)c3c(C4CCNC4)noc3n2)cc1 (centres undefined),79µM
c1ccc2[nH]c(CN3CCCC3)nc2c1,.
Cn1ncc2c(C(=O)N3CCN(c4ncccn4)CC3)cc(-c3ccc([S+](C)(=O)[O-])cc3)nc21,.
Cc1nc(N2CCC(NC(=O)c3ccc(F)cc3)CC2)cc(C(F)(F)F)n1,.
Cc1cc(C(=O)NCc2cccs2)c2c(C3CCCN3)noc2n1 (centres undefined),.
CC(C)CN1CCC[C@H]1c1nc(-c2ccnc(NS(C)(=O)=O)c2)no1,35µM
O=C(NC1CCC(C(F)(F)F)CC1)c1ccsc1 (centres undefined),.
Fc1ccc(-c2ccc(CNCc3cccnc3-n3cccn3)o2)cc1,.
COc1cc2ccccc2cc1C(=O)N1CCN(CC(=O)Nc2ccccc2Cl)CC1,.
CC(=O)Nc1ccc(NC(=O)C2CCCCC2)cc1,.
SMILES,KDM5B inh
COc1ccc(-c2ncc(CN3CCCC4(C3)CN(C)C(=O)O4)cn2)cc1 (centres undefined),14µM
Cc1nnc(NC2CC(c3cc(=O)[nH]c(C4CC4)n3)C2)c2ccccc12 (centres undefined),.
COc1ccc(Cl)cc1C(=O)NC1CC(=O)N(c2ccc(F)cc2)C1 (centres undefined),.
Cc1cc2nc(/C(C#N)=C\c3ccc(OCC(C)C)cc3)[nH]c2cc1C,.
COc1cccc2cc(C(=O)OCC(=O)NCc3ccc4c(c3)OCO4)c(=O)oc12,.
C[C@@H]1CN(C(=O)c2cccc(-c3ncc[nH]3)c2)CC[C@@]1(O)C1CCOCC1,.
CCCC(=O)N1Cc2ccccc2CC2(CCCN(CCC)C2)C1 (centres undefined),.
Cc1ccc(OCCNC(=O)c2ccc3c(c2)NC(=O)CS3)cc1,.
Cc1ccccc1CCNC(=O)Cc1nn(C)c(=O)c2ccccc12,.
CCc1ccc(NC(=O)C2CCCN(c3nnc(C)c4c(C)n(-c5ccccc5)nc34)C2)cc1 (centres undefined),.
O=C1Nc2ccc(-c3ccc(Cl)cc3)cc2C(=O)N2CCN(C(=O)C3CCCCC3)C[C@H]12,25µM
CNC(=O)N1CCC(C2CCN(Cc3ccccc3C#N)C2)CC1 (centres undefined),.
COc1ccc(-c2[nH]ncc2-c2ccccc2)c(O)c1,.
CCC(C(=O)NCCn1ccn2nc(-c3ccc(OC)cc3)cc2c1=O)c1ccccc1 (centres undefined),20µM
CC(=O)c1ccc(C(=O)N(C)C(C)c2ccc(Cl)cc2)s1 (centres undefined),.
O=C(CC1C(=O)NCCN1C(=O)CN1CCN(CCO)CC1)Nc1ccc(F)cc1 (centres undefined),.
O=c1oc(-c2ccccc2)cc(-c2ccccc2)c1-c1ccccc1,.
CS(=O)(=O)N[C@H]1CCN2C(=O)c3cc(Br)ccc3NC(=O)[C@@H]2C1,.
O=[N+]([O-])c1ccc(Nc2ccc(Cl)cc2)c2nonc12,.
N#Cc1ccc(C(=O)N2CC=C(c3c[nH]c4ccccc34)CC2)cc1,.
Fc1ccccc1CNC(=S)NCCc1ccccc1,.
CN1CCOc2c(C(=O)NCCc3cnc[nH]3)cc(-c3ccccc3)cc21,32µM
CC(C)Cn1cnc2c1c(=O)n(CC(=O)NC(C)CCc1ccccc1)c(=O)n2Cc1ccccc1 (centres undefined),.
O=c1c2cc(Cl)ccc2ncn1Cc1coc(-c2cccs2)n1,.
O=C(NC1CCCCCC1)c1ccc(Oc2nccnc2N2CCCCC2)cc1,.
Cc1ccc(S(=O)(=O)NCC(c2cccnc2)S(=O)(=O)c2ccccc2)cc1 (centres undefined),.
O=c1n(-c2cccc(Cl)c2)nc2n1CCN(Cc1ccccc1)C2,89µM
Fc1ccc(-c2nc(COc3ccc(Br)cc3)co2)cc1,.
O=C([C@H]1C[C@H](Oc2ccccc2)CN1C(=O)NCc1ccc(F)cc1)N1CCOCC1,.
